The list is not random: actives were taken first. Their share in the collection is about 5.9%.
ATXN2 expr inh – ATXN2 expression inhibition; HEK-293 ATXN2-luciferase reporter, luminescence, 24 h; Potency, µM (series often up to 57 µM), without a hit: at the top dose activity change, negative = inhibition, most hits filed as inhibitors; 0.72% of 360,000 active; AID 1745845; note: % is set by controls: 0 for no effect and ±100 for the full control effect; nearly all actives have a fitted effect of over 55% in size
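qHTS (up to 57 uM final) was run with 24 h compound exposure of reporter cells at 37 °C. Each well was multiplexed: SteadyGlo luminescence measured ATXN2-luciferase expression after a fluorogenic Gly-Phe-AFC viability readout (25 uM final).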
TGFb inhibitor – TGF-b pathway inhibition | HepG2 CAGA-GFP TGF-b/SMAD3 reporter, GFP fluorescence, 18 h; TGF-beta stimulated, 500 pg/mL final | AID 588855 | Potency, µM (titrated, usually from 46.1 µM), for inactives: at the top dose activity, negative = inhibition, usual class: inhibitors | 1.2% of 410,000 active; note: % is set by controls: 0 for no effect and ±100 for the full control effect; nearly all actives have a fitted effect of over 65% in size
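GFP signal (ex488/em500-530) from TGF-beta-stimulated HEPG2 CAGA-GFP cells, 500 pg/mL final, 18 h at 37 degrees C in DMEM plus 1% FBS, normalized to unstimulated and DMSO-stimulated controls.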
HepG2 viability – counter-screen for TGF-b inhibitors: cytotoxicity in HepG2 cells; 0.76% of 410,000 active; Potency, µM (doses to about 46.1 µM), for the others: at the top dose activity change, negative = cytotoxicity, most hits filed as cytotoxic; HepG2 CAGA-GFP viability, ATP luminescence, 18 h; AID 588856
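CellTiter-Glo luminescence gave cytotoxicity after 18 hours at 37 degrees C. The cells were HepG2 CAGA-GFP in 1% FBS DMEM, stimulated with 500 pg/mL TGF-beta after compound addition. %Activity was normalised to no-cell wells (complete cell-killing) and DMSO (no toxicity), and curves were fitted and classified.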
KB-3-1 tox – KB-3-1 parental cell cytotoxicity; KB-3-1 viability, CellTiter-Glo ATP luminescence, 72 h; Potency, µM (titrated, usually from 46.1 µM), most hits filed as cytotoxic; 1.4% of 400,000 active; AID 1347075; note: % is set by controls: 0 for no effect and ±100 for the full control effect; nearly all actives have a fitted effect of over 60% in size
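KB-3-1 parental drug-naive adenocarcinoma cells in DMEM/10% FBS, incubated 72 h at 37 C with pin-transferred compounds across a concentration series. Viability by CellTiter-Glo luminescence; concentration-response curves fitted after normalization.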
S2 tox – viability counter-screen for ATXN expression inhibitors; AID 651635; 0.49% of 400,000 active; Potency, µM (series often up to 56.7 µM), actives largely listed as cytotoxic; S2 cells (HEK-293 line with an ATXN2-luciferase reporter) viability, CellTiter-Fluor protease fluorescence, 24 h; note: nearly all actives have a fitted effect of over 40% in size
KB-V1 cytotox – kills drug-selected multidrug resistant KB-V1 cells. AID 1347076. 3.4% of 400,000 active. KB-V1 MDR cells viability, CellTiter-Glo, 72 h. Potency, µM (titrated, usually from 46.1 µM), most hits filed as cytotoxic; note: % is set by controls: 0 for no effect and ±100 for the full control effect; nearly all actives have a fitted effect of over 60% in size
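Cytotoxicity toward P-gp-expressing KB-V1 cells was determined as loss of CellTiter-Glo luminescence after 72 h at 37 degrees C. Compounds were tested in quantitative HTS format across a concentration range, with curves fitted to normalized data.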
Active calls of the source: *; ! = not active in a repeat. Calls come from the whole dose curve; as a rule, active = well fitted curve in the direction sought with a large enough effect; inconclusive = small, poorly fitted or top-dose-only effect, or another doubt; inactive = no such curve, though single readings can be large; an effect the other way counts as inactive or inconclusive. Potency is the fitted concentration of half-maximal effect.

`Cc1ccc(CNc2ncnc3sc(C(=O)N4CCC[C@H]4C(N)=O)c(C)c23)o1` gave S2 tox inactive.
For COc1ccc(C=CC(=O)c2ccc3cc(OC)c(OC)cc3c2)cc1OC the results were TGFb inhibitor inconclusive, HepG2 viability -74.0%, KB-3-1 tox inconclusive and KB-V1 cytotox inactive.
CCc1c(-c2cccc(Br)c2)ncn1Cc1cccc(-c2ccccc2)c1 was read as KB-3-1 tox inconclusive and KB-V1 cytotox inactive.
For C=Cc1ccc(Cn2c(C(=O)O)c(CNCc3ccccc3)c3ccc(C)cc32)cc1 the results were ATXN2 expr inh 0.0%, TGFb inhibitor inconclusive, HepG2 viability 20µM*, KB-3-1 tox inconclusive, S2 tox 15.8µM* and KB-V1 cytotox inactive.
For Cc1onc(-c2ccccc2)c1C(=O)Nc1nc(-c2ccc(F)c(F)c2)cs1 the results were ATXN2 expr inh 4.4%, TGFb inhibitor inconclusive, HepG2 viability -48.8%, KB-3-1 tox inactive, S2 tox inactive and KB-V1 cytotox inactive.
Screening CC1CCN(CCOCCOc2ccc(Br)cc2Cl)CC1 returned ATXN2 expr inh -21.7%, TGFb inhibitor 3.1%, HepG2 viability -19.5%, KB-3-1 tox inconclusive, S2 tox inconclusive and KB-V1 cytotox 23.1µM*.
Screening Cc1ncc2c(c1CNC(=O)c1ccc3c(c1)OCO3)CCN(C(=O)c1csc3c1CCCC3)C2 returned S2 tox inactive.
`CCOc1ccc(-c2nonc2NC(=O)c2oc3ccc(F)cc3c2C)cc1` gave ATXN2 expr inh -16.4%, TGFb inhibitor inconclusive, HepG2 viability -16.0%, KB-3-1 tox inconclusive, S2 tox inconclusive and KB-V1 cytotox inactive.
For COc1ccc(CNC(=O)c2ccc3nccnc3c2)cc1 the results were ATXN2 expr inh -4.0%, TGFb inhibitor -0.9%, HepG2 viability 2.0%, KB-3-1 tox inactive, S2 tox inactive and KB-V1 cytotox inactive.
For C[C@H]1COc2cc(N3CCC[C@H]3CO)ccc2S(=O)(=O)N1 the results were ATXN2 expr inh 6.0%, KB-3-1 tox inactive, S2 tox inactive and KB-V1 cytotox inactive.
`O=C(c1ccco1)N(Cc1cc2cc3c(cc2nc1N1CCOCC1)CCC3)CC1CCCO1` (stereo not given) gave S2 tox inactive.
CCOc1ccc(OCC(=O)NCCS(=O)(=O)N2CCN(c3ccc(OC)cc3)CC2)cc1 was read as TGFb inhibitor 2.0% and HepG2 viability 6.0%.
CCc1ccc(C2=NNC(=Nc3cccc(S(=O)(=O)N(C)C)c3)SC2)cc1 was read as ATXN2 expr inh inconclusive, TGFb inhibitor 12.6µM*, HepG2 viability -40.8%, KB-3-1 tox inconclusive, S2 tox inconclusive and KB-V1 cytotox inconclusive.
`Cc1ccc(-c2cc(C(F)(F)F)n3nc(C(=O)NCC45CC6CC(CC(C6)C4)C5)cc3n2)cc1` gave ATXN2 expr inh 1.7%, TGFb inhibitor -5.2%, HepG2 viability -0.7%, KB-3-1 tox inactive, S2 tox inactive and KB-V1 cytotox inconclusive.
O=C(/C=C\c1ccco1)Nc1ccc(N2CCN(C(=O)c3ccccc3)CC2)cc1 was read as ATXN2 expr inh 1.0%, TGFb inhibitor inconclusive, HepG2 viability -21.9%, KB-3-1 tox inactive, S2 tox inactive and KB-V1 cytotox 23.1µM*.
NC(=O)c1cccc(-c2ccnc3c2CC(C(=O)NCc2ccco2)O3)c1 (stereo not given) was read as ATXN2 expr inh 10.1%, TGFb inhibitor 8.6%, HepG2 viability 2.4%, KB-3-1 tox 6.51µM*, S2 tox inactive and KB-V1 cytotox inactive.
For Cc1ccc(Cn2c(C)c3cnn(CC(=O)N4CCN(c5cc(C)ccc5C)CC4)c(=O)c3c2C)cc1 the results were TGFb inhibitor -23.0% and HepG2 viability 5.3%.
Screening Cc1cccnc1C(NC(=O)C1CCN(CCCc2ccccc2)CC1)c1ccc(Cl)cc1 (stereo not given) returned ATXN2 expr inh inconclusive, TGFb inhibitor inconclusive, HepG2 viability 11.2µM*, KB-3-1 tox inactive, S2 tox inconclusive and KB-V1 cytotox inactive.
Screening O=C(N/N=C/c1cc(Br)cs1)c1ccc2c(c1)OCCO2 returned ATXN2 expr inh -18.9%, TGFb inhibitor -28.5%, HepG2 viability -33.8%, KB-3-1 tox inconclusive, S2 tox inactive and KB-V1 cytotox inconclusive.
Screening CC(=O)c1cccc(-c2ccnc3c2CC(C(=O)NCc2ccc(F)c(F)c2)O3)c1 (stereo not given) returned ATXN2 expr inh -12.2%, TGFb inhibitor -6.7%, HepG2 viability -6.8%, KB-3-1 tox 5.17µM*, S2 tox inconclusive and KB-V1 cytotox inconclusive.
CCN(CC)C(=O)CSC1=N/C(=C/c2ccco2)C(=O)N1c1ccc(OC)c(Cl)c1 was read as ATXN2 expr inh inconclusive, TGFb inhibitor inconclusive, HepG2 viability -17.2%, KB-3-1 tox inactive, S2 tox 5.01µM* and KB-V1 cytotox inactive.
For COC(=O)C1=C[C@@H](C(=O)OC)[C@@H]2C3=C(C(=O)C2(C)C)[C@H](c2ccccc2)[C@@H]2C(=O)N(c4ccccc4)C(=O)[C@@H]2[C@@H]3C1 the results were TGFb inhibitor 0.9% and HepG2 viability 9.2%.
For CSc1ccccc1C(=O)N1CCN(c2cccc(Cl)c2)CC1 the results were ATXN2 expr inh -27.4%, TGFb inhibitor inconclusive, HepG2 viability -47.2%, KB-3-1 tox inactive, S2 tox inactive and KB-V1 cytotox 16.4µM*.
For Cc1ccc(S(=O)(=O)NCc2ccccc2)cc1C(=O)N1CC(C)CC(C)C1 (stereo not given) the results were ATXN2 expr inh -1.8%, TGFb inhibitor inconclusive, HepG2 viability 9.1%, KB-3-1 tox inactive, S2 tox inactive and KB-V1 cytotox 13µM*.
For C/C=C1\COC(C(=O)NCc2cccc(OC)c2OC)(C(F)(F)F)C=C1C=C1CCCCC1 (stereo not given) the results were ATXN2 expr inh -25.8%, TGFb inhibitor inconclusive, HepG2 viability -18.3%, KB-3-1 tox inactive, S2 tox inactive and KB-V1 cytotox inactive.
Screening Cc1oc2ccc(O)c(CN(C)Cc3ccccc3)c2c1C(=O)Nc1ccccc1 returned TGFb inhibitor inconclusive and HepG2 viability 1.78µM*.
CCOC(=O)[C@]12CCC=C1N(Cc1cccc3ccccc13)C(=O)[C@H](CC(=O)NCCCCc1ccccc1)C2 was read as ATXN2 expr inh -28.7%, KB-3-1 tox inconclusive, S2 tox inconclusive and KB-V1 cytotox 16.4µM*.

Source: PubChem
